Test [1] deals with Cellular tumor antigen p53 (Homo sapiens) (UniProt P04637). Put plainly: Primary qHTS for small molecule compounds that upregulate eGFP-tagged delta133p53alpha (in N-terminal) cells. (AID 2060322). Further: nearly all actives have a fitted effect of over 75% in size. Further: potency means the concentration at half of the fitted maximal effect.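 On activation: cells pre-induced with doxycycline then dosed without doxycycline; series mostly up to about 56 µM; 0% = DMSO vehicle and 100% = reference activator.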 The settings on record: NCI-H358 eGFP-delta133p53alpha fluorescence, 24 h; activation: hits give high values. Summed up:
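NCI-H358 cells pre-induced 24 h with 10 ng/ml doxycycline for eGFP-delta133p53alpha, plated dox-free and exposed 24 h at 37C to titrated compounds. Fixed, Hoechst-stained; gated GFP peak intensity by laser scanning cytometry, normalized to DMSO (0%) and 57.5 uM 5-azacytidine (100%).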
Background: In qHTS, concentration-response curves come from the screen itself.

Test [2] deals with Aldehyde dehydrogenase, mitochondrial (Homo sapiens) (UniProt P05091). Description: qHTS for Inhibitors of the Aldehyde Dehydrogenase Family (ALDH2) Primary screen (AID 2061308).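 Further: plate controls were vehicle for no effect and reference inhibitor for full effect; nearly all actives have a fitted effect of over 55% in size.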
Test [3] concerns the target Retinaldehyde dehydrogenase 3 (Homo sapiens) (UniProt P47895). Description: qHTS for Inhibitors of the Aldehyde Dehydrogenase Family (ALDH1A3) Primary screen (AID 2061315).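 Further: plate controls were DMSO vehicle for no effect and reference inhibitor for full effect.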
Test [4] is described as follows: BET inhibitor-based combinations targeting novel dependencies in MECOM-rearranged (r) AML: MV-4-11 cell line (AID 2202233). Further: nearly all actives have a fitted effect of over 45% in size. Further: potency means the concentration at half of the fitted maximal effect. Summed up: (§1)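 Each compound is tested in an 11-point concentration series against 500 seeded cells/well for 48 hr. The luminescent viability signal is normalized to DMSO and blank wells, then reduced to AUC and a cell-line-centred Z-AUC.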
Test [5] in a line: BET inhibitor-based combinations targeting novel dependencies in MECOM-rearranged (r) AML: HNT-34 cell line (AID 2202234). Further: nearly all actives have a fitted effect of over 35% in size. Further: potency means the concentration at half of the fitted maximal effect. Summed up: as §1
Test [6] concerns the target Aldehyde dehydrogenase, mitochondrial (Homo sapiens) (UniProt P05091). Put plainly: qHTS for Inhibitors of the Aldehyde Dehydrogenase Family (ALDH2) Validation screens (AID 2061302; active means well fitted inhibition curve with a large enough effect; title and protocol of this record describe different tests;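 further: plate controls were DMSO vehicle for no effect and maximal DPI positive control response for full effect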).
Test [7] is described as follows: BET inhibitor-based combinations targeting novel dependencies in MECOM-rearranged (r) AML: OCI-AML3 cell line (AID 2202232). Further: nearly all actives have a fitted effect of over 35% in size. Further: potency means the concentration at half of the fitted maximal effect. The note with it: Potency: OCI-AML3 viability. Summed up: (§2)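 A 48 hr incubation preceded viability reading by CellTiter-Glo, with 15 min room-temperature development. Dose series had 11 points; normalization used DMSO and empty wells; AUC was computed and mean-centered per line as Z-AUC.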

Test [8] can be described thus: BET inhibitor-based combinations targeting novel dependencies in MECOM-rearranged (r) AML: UCSD-AML1 cell line (AID 2202235). Further: nearly all actives have a fitted effect of over 40% in size. Further: potency means the concentration at half of the fitted maximal effect. In short, it runs like this:
as §1

Test [9] in a line: BET inhibitor-based combinations targeting novel dependencies in MECOM-rearranged (r) AML: AML-191 cell line (AID 2202236; further: nearly all actives have a fitted effect of over 35% in size; further: potency means the concentration at half of the fitted maximal effect). In short, it runs like this: as §2
A short description of test [10]: BET inhibitor-based combinations targeting novel dependencies in MECOM-rearranged (r) AML: AML-194 cell line (AID 2202237; further: nearly all actives have a fitted effect of over 40% in size; further: potency means the concentration at half of the fitted maximal effect). In short, it runs like this:
as §2

For test [11], the target named is Retinaldehyde dehydrogenase 3 (Homo sapiens) (UniProt P47895). Put plainly: qHTS for Inhibitors of the Aldehyde Dehydrogenase Family (ALDH1A3) Validation screen (AID 2061312). Further: on the % scale 0 is the no-effect control and ±100 the full control effect; nearly all actives have a fitted effect of over 45% in size.
Test [12] can be described thus: BET inhibitor-based combinations targeting novel dependencies in MECOM-rearranged (r) AML: SET-2 cell line (AID 2202231). Further: nearly all actives have a fitted effect of over 35% in size. Further: potency means the concentration at half of the fitted maximal effect.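 On viability: plate controls were DMSO treated cells for no effect and wells without cells for full effect.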 The note with it: SET-2 AML cells viability, CellTiter-Glo luminescence, 48 h; viability: hits give low values, concentration not given here. In short, it runs like this:
as §2

The target of test [13] is Aldehyde dehydrogenase, mitochondrial (Homo sapiens) (UniProt P05091). Put plainly: qHTS for Inhibitors of the Aldehyde Dehydrogenase Family (ALDH2) Confirmatory screens (AID 2061303; active means well fitted inhibition curve with a large enough effect; title and protocol of this record describe different tests; further: on the % scale 0 is the no-effect control and ±100 the full control effect; nearly all actives have a fitted effect of over 45% in size).
Test [14] is described as follows: qHTS for Inhibitors of the Aldehyde Dehydrogenase Family (ALDH1A2, ALDH1A3, ALDH2, ALDH3A1) (AID 2061307). Further: on the % scale 0 is the no-effect control and ±100 the full control effect; nearly all actives have a fitted effect of over 50% in size.
Test [15] deals with Retinaldehyde dehydrogenase 3 (Homo sapiens) (UniProt P47895). Put plainly: qHTS for Inhibitors of the Aldehyde Dehydrogenase Family (ALDH1A3) Confirmatory screens (AID 2061311). Further: on the % scale 0 is the no-effect control and ±100 the full control effect; nearly all actives have a fitted effect of over 60% in size.
The target of test [16] is Retinal dehydrogenase 2 (Homo sapiens) (UniProt O94788). Description: qHTS for Inhibitors of the Aldehyde Dehydrogenase Family (ALDH1A2) Confirmation screens (AID 2061314). Further: on the % scale 0 is the no-effect control and ±100 the full control effect; nearly all actives have a fitted effect of over 65% in size.
The target in test [17] is Aldehyde dehydrogenase 1A1 (Homo sapiens) (UniProt P00352). Put plainly: qHTS for Inhibitors of the Aldehyde Dehydrogenase Family (ALDH1A1) Confirmatory screens (AID 2061316). Further: on the % scale 0 is the no-effect control and ±100 the full control effect; nearly all actives have a fitted effect of over 65% in size.
Test [18] deals with Cellular tumor antigen p53 (Homo sapiens) (UniProt P04637). Put plainly: Primary qHTS for small molecule compounds that upregulate eGFP-tagged delta133p53alpha (in C-terminal) cells. (AID 2060324).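 Further: 0% = DMSO wells and 100% = 57.5 µM 5-azacytidine.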 Summed up:
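Doxycycline (100 ng/ml, 24 h) first induced the eGFP fusion in NCI-H358 C-terminal-tag cells. Washed-out cells then received titrated compounds for 24 h at 37 °C before paraformaldehyde fixation, Hoechst staining and cytometric GFP quantification.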

Values joined by “and” are separate entries in the source; they are usually repeats but may differ in a detail not shown here. Identical values can stand only once. Results filed as inconclusive are left out. Where a structure was tested more than once in an assay, its records may differ in their call. A number with no mark means an inactive call. Active and inactive are the calls of the source. Unless noted, the call rests on the fitted dose curve; in most records, active means well fitted curve in the direction sought with a large enough effect; inconclusive means small, poorly fitted or top-dose-only effect, or another doubt; inactive means no such curve, though single readings can be large; an effect the other way counts as inactive or inconclusive.

Chain of Cellular tumor antigen p53 (Homo sapiens) (P04637 whole entry, looked up, the tested form may be a part): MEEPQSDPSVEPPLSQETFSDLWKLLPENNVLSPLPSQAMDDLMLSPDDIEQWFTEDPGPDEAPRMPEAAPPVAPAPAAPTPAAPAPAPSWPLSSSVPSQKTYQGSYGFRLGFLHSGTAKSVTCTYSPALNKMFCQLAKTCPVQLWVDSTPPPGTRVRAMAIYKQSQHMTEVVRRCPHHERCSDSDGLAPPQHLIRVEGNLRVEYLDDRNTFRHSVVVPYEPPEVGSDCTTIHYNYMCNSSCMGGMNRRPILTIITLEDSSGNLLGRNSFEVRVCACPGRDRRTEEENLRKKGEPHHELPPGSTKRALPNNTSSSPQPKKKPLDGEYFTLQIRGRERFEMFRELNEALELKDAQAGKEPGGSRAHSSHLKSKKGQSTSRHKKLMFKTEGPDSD

Take `COc1cc2nccc(Oc3ccc(NC(=O)C4(C(=O)Nc5ccc(F)cc5)CC4)cc3)c2cc1OC`: the Potency is 38.5 µM (active) in [1], 0.0166 µM (active) in test [4] and 2.95 µM (active) in test [5]. For the same molecule, the activation in test [1] was 11.6%. The Potency entry in test [2] and in test [3] was “inactive” throughout.

As for `O=C1Cc2cc(CCN3CCN(c4nsc5ccccc45)CC3)c(Cl)cc2N1`, in [1], the Potency is 27.6 µM (active). Moreover, in [1], the activation is -69%. Further, the Potency result in [6], in test [2] and in test [3] was “inactive” throughout.

On to `COc1cc(N2CCC(N(C)C)CC2)ccc1Nc1ncc(Cl)c(Nc2ccccc2P(C)(C)=O)n1`, for which the Potency was 2.69 µM (active) in [1]; 7.42 µM (active) in test [7]; 0.0934 µM (active) in [4]; 2.63 µM (active) in test [5]; 2.63 µM (active) in test [8]; 9.34 µM (active) in test [9]. For the same molecule, the Potency in test [10] was 7.42 µM (active). Besides, the activation in test [1] is -5.31%. Further, the Potency result in test [2] and in [3] was “inactive” each time.

For `CCNC(=O)Nc1ccc2ncc(Nc3ccc(C)cc3)nc2n1`, in [1], the Potency is 30.1 µM (active) and the activation was -1.61%. The Potency entry in test [2] is “inactive”. In addition, in test [3], the Potency entry was “inactive”.

Turning to `Cn1c(=O)c(-c2c(Cl)cccc2Cl)cc2cnc(Nc3cccc(C(=O)O)c3)nc21`, the Potency in [1] is 12 µM (active); in test [7], 0.235 µM (active). For the same molecule, the activation in [1] was 29.6%. In addition, the Potency result in test [2], in test [11], in [3], in [8], in [9] and in test [10] was “inactive” in each case. The viability in [12] was 116%.

In the case of `CN1CCc2c(c3ccccc3n2Cc2ccc(C(=O)NO)cc2)C1`, the Potency in test [1] is 34.3 µM (active); in [7] it was 20.9 µM (active); in [4] it was 20.9 µM (active); in test [5], 9.34 µM (active); in test [10], 23.5 µM (active). The activation in [1] was 77.5%. The Potency result in test [2] and in test [3] was “inactive” in each case.

Regarding `Cc1cc(Nc2nc(N[C@@H](C)c3ncc(F)cn3)ncc2Cl)n[nH]1`, the Potency in test [1] is 21.7 µM (active); in test [12] it was 1.48 µM (active); in test [7], 1.32 µM (active); in [9], 0.132 µM (active). For the same molecule, the activation in [1] was -0.181% and 24.8%. Besides, the Potency result in test [2], in [11] and in test [3] was “inactive” in each case.

Regarding `COc1cc2c(Nc3ccc(Br)cc3F)ncnc2cc1OCC1CCN(C)CC1`, the Potency in test [1] is 21.3 µM (active); in [7], 23.5 µM (active); in test [4], 3.32 µM (active); in test [5], 2.63 µM (active); in test [8], 14.8 µM (active); in test [9], 20.9 µM (active). The Potency in test [10] is 23.5 µM (active). Besides, the activation in test [1] is 0.071% and -8.47%. The Potency entry in test [2] and in [3] was “inactive” throughout.

Regarding `Cc1ccc(NC(=O)C2(c3ccc4c(c3)OC(F)(F)O4)CC2)nc1-c1cccc(C(=O)O)c1`, the Potency in test [1] is 0.153 µM (active). The activation in test [1] was -10.5%. Besides, the Potency result in test [2], in [11], in test [3], in test [7], in test [5] and in [8] was “inactive” each time. Also, the Potency entry in test [9] was “inactive”. Also, the viability in test [12] is 94.8%.

Consider `CCCCOc1c(C(=O)c2c(F)cc(C)cc2F)cnc2n[nH]cc12`, for which the Potency in [1] is 3.79 µM (active); in test [7], 2.09 µM (active); in test [4], 1.48 µM (active); in test [5], 2.95 µM (active); in test [8] it was 2.35 µM (active); in [9] it was 2.63 µM (active). Moreover, the Potency in test [10] is 3.72 µM (active). The activation in [1] is 10.1%. For the same molecule, the Potency entry in test [2] and in test [3] was “inactive” throughout.

Regarding `COCC(=O)O[C@]1(CCN(C)CCCc2nc3ccccc3[nH]2)CCc2cc(F)ccc2[C@@H]1C(C)C`, in [1], the Potency was 21.9 µM (active). Further, in [1], the activation is 29.4%. In addition, the Potency entry in test [6], in test [13], in test [14], in test [15], in test [16] and in [17] was “inactive” throughout.

For the molecule `NC(=O)NO`, the Potency in [1] is 30.6 µM (active). The activation in [1] is -16.4% and -32.9%. The Potency entry in test [18], in [6], in [11], in test [7], in test [4] and in test [5] was “inactive” throughout. Further, the Potency entry in [8], in test [9] and in test [10] was “inactive” throughout.

For the molecule `CN1CCN(CCOc2cc(OC3CCOCC3)c3c(Nc4c(Cl)ccc5c4OCO5)ncnc3c2)CC1`, the Potency in test [1] is 12.2 µM (active); in test [5] it was 1.32 µM (active); in [9] it was 18.6 µM (active); in test [10] it was 23.5 µM (active). Further, the activation in [1] was -8.11%. Also, the Potency result in test [2], in [11] and in [3] was “inactive” each time.

In general, viability refers to a read-out of living cells in per cent, often relative to untreated cells.
